Test [1] is described as follows: NCI Yeast Anticancer Drug Screen. Data for the rad50 strain (AID 155).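 Also: 0% = growth of vehicle-only cultures of the same strain.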 Conditions: S. cerevisiae rad50 strain growth inhibition, stronger effect = higher value. In outline: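 Compounds were tested on a yeast strain with an engineered DNA damage repair alteration; the reported value is growth inhibition normalised to vehicle treatment.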
A short description of test [2]: NCI Yeast Anticancer Drug Screen. Data for the mec2-1 strain (AID 157). The note with it: S. cerevisiae mec2-1 strain, stronger effect = higher value. Summed up: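 Strain: mec2-1 (DNA repair/cell cycle alteration). Compound exposure, then growth measured; inhibition expressed relative to vehicle.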
Test [3] is described as follows: NCI Yeast Anticancer Drug Screen. Data for the sgs1 mgt1 strain (AID 161).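 Also: 0% = growth of cultures given vehicle only.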 Conditions: S. cerevisiae sgs1 mgt1 strain, stronger effect = higher value. In outline: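 Mutant yeast exposed to compound; growth scored against vehicle-only wells.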
The nature of test [4]: NCI Yeast Anticancer Drug Screen. Data for the cln2 rad14 strain (AID 165).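 Also: 0% = growth equal to vehicle treated cultures.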 Conditions: S. cerevisiae cln2 rad14 strain, stronger effect = higher value. Summed up: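 Compounds are applied to the cln2 rad14 yeast strain, and growth is then compared with that of vehicle-treated cultures to give inhibition.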
Test [5] is described as follows: NCI Yeast Anticancer Drug Screen. Data for the bub3 strain (AID 167). The note with it: S. cerevisiae bub3 mutant strain, stronger effect = higher value. Summed up: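 Growth of a checkpoint-deficient yeast mutant is measured after compound exposure. Values represent inhibition relative to vehicle.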
Test [6] can be described thus: NCI Yeast Anticancer Drug Screen. Data for the mlh1 rad18 strain (AID 175). The note with it: S. cerevisiae mlh1 rad18 strain growth inhibition, stronger effect = higher value. In outline: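 Read-out is yeast growth inhibition, calculated against vehicle-only controls. The compound was applied to a strain engineered with DNA damage repair alterations.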
The mark [7] stands for this setting: at 5.0 µM (retest, dose inferred, filed as 0.5).
Setting [8] is: at 50.0 µM (retest, dose inferred, filed as 5.0).

About 79,000 compounds went through this panel and 15% of them were active in at least one assay; those are over-represented in the sample as a whole. A number with no mark means an inactive call. Calls of active or inactive are those of the source. Rule as the data show it: active = growth inhibition above about 70%; inactive = the rest.

As to `CCOc1ccc2nc([NH-])sc2c1.CCOc1ccc2nc([NH-])sc2c1.CCOc1ccc2nc([NH-])sc2c1.CCOc1ccc2nc([NH-])sc2c1.[Cl][Rh][Cl]`, the growth inhibition in test [1] (setting [7]) was -5%; in test [1] (setting [8]) it was 46%; in test [1] (at 50.0 µM) it was 29.9%; in test [2] (setting [7]), 0%; in test [2] (setting [8]) it was 32%; in test [2] (at 50.0 µM), 31.6%. Also, the growth inhibition in test [3] (setting [7]) is 4%; in test [3] (setting [8]) it was 63%; in test [3] (at 50.0 µM) it was 67.2%; in test [4] (setting [7]), -5%; in test [4] (setting [8]) it was 26%; in test [4] (at 50.0 µM), 30.1%. Besides, the growth inhibition in test [5] (setting [7]) was -10%; in test [5] (setting [8]), 34%; in test [5] (at 50.0 µM), 0.25%; in test [6] (setting [7]), 6%; in test [6] (setting [8]), 81% (active); in test [6] (at 50.0 µM), 80% (active).

With `CC(=O)N1CC(C)CC2OC3(CCC4C5CCC6CC(O)CCC6(C)C5C(=O)C4C3C)C(C)C21` (stereo not given), the growth inhibition in test [1] (setting [7]) is 10%; in test [1] (setting [8]), 98% (active); in test [1] (at 50.0 µM), 91.6% (active); in test [2] (setting [7]), 1%; in test [2] (setting [8]), 98% (active); in test [2] (at 50.0 µM) it was 93.7% (active). Besides, the growth inhibition in test [3] (setting [7]) was 19%; in test [3] (setting [8]), 97% (active); in test [3] (at 50.0 µM) it was 92.6% (active); in test [4] (setting [7]), 26%; in test [4] (setting [8]), 98% (active); in test [4] (at 50.0 µM), 92.5% (active). Also, the growth inhibition in test [5] (setting [7]) was 14%; in test [5] (setting [8]), 98% (active); in test [5] (at 50.0 µM) it was 92.2% (active); in test [6] (setting [7]), -20%; in test [6] (setting [8]) it was 98% (active); in test [6] (at 50.0 µM) it was 91.8% (active).

For `C[C@H](CCC1=NCCN1)[C@H]1CC[C@H]2[C@@H]3CC[C@@H]4C[C@H](O)CC[C@]4(C)[C@H]3C[C@H](O)[C@]12C`, the growth inhibition is 93% (active) in test [1] (setting [7]); 99% (active) in test [1] (setting [8]); 91.3% (active) in test [1] (at 50.0 µM); 26% in test [2] (setting [7]); 76% (active) in test [2] (setting [8]); 93.1% (active) in test [2] (at 50.0 µM). In addition, the growth inhibition in test [3] (setting [7]) is 39%; in test [3] (setting [8]), 99% (active); in test [3] (at 50.0 µM) it was 90.2% (active); in test [4] (setting [7]) it was 59%; in test [4] (setting [8]) it was 99% (active); in test [4] (at 50.0 µM) it was 87.8% (active). The growth inhibition in test [5] (setting [7]) is -10%; in test [5] (setting [8]), 99% (active); in test [5] (at 50.0 µM), 91.4% (active); in test [6] (setting [7]), 32%; in test [6] (setting [8]), 99% (active); in test [6] (at 50.0 µM), 91% (active).

Turning to `Nc1c2c(=O)[nH]c(=O)c2c(N)c2c(=O)c3ccccc3c(=O)c12`, the growth inhibition in test [1] (setting [7]) was 36%; in test [1] (setting [8]) it was 53%; in test [1] (at 50.0 µM), 78.2% (active); in test [2] (setting [7]) it was 21%; in test [2] (setting [8]), 47%; in test [2] (at 50.0 µM), 35.8%. For the same molecule, the growth inhibition in test [3] (setting [7]) is 50%; in test [3] (setting [8]) it was 72% (active); in test [3] (at 50.0 µM) it was 38%; in test [4] (setting [7]) it was -26%; in test [4] (setting [8]), 41%; in test [4] (at 50.0 µM) it was 34.5%. The growth inhibition is 21% in test [5] (setting [7]); 78% (active) in test [5] (setting [8]); 29.4% in test [5] (at 50.0 µM); 30% in test [6] (setting [7]); 59% in test [6] (setting [8]); 60.6% in test [6] (at 50.0 µM).

`O=C1OCCCN1/N=C/c1ccc([N+](=O)[O-])o1`: the growth inhibition in test [1] (setting [7]) is 16%; in test [1] (setting [8]), 59%; in test [1] (at 50.0 µM), 82% (active); in test [2] (setting [7]) it was 4%; in test [2] (setting [8]), 31%; in test [2] (at 50.0 µM) it was 55%. Further, the growth inhibition was 10% in test [3] (setting [7]); 65% in test [3] (setting [8]); 84.8% (active) in test [3] (at 50.0 µM); 2% in test [4] (setting [7]); 32% in test [4] (setting [8]); 42.3% in test [4] (at 50.0 µM). In addition, the growth inhibition in test [5] (setting [7]) is 8%; in test [5] (setting [8]) it was 62%; in test [5] (at 50.0 µM) it was 52.3%; in test [6] (setting [7]) it was 24%; in test [6] (setting [8]), 78% (active); in test [6] (at 50.0 µM), 89.2% (active).

Consider `C=C1C(=O)OC(CCCCCCCCCCCCC)C1C(=O)O` (stereo not given), for which the growth inhibition is 69% in test [1] (setting [7]); 89% (active) in test [1] (setting [8]); 84% (active) in test [1] (at 50.0 µM); 93% (active) in test [2] (setting [7]); 89% (active) in test [2] (setting [8]); 89.5% (active) in test [2] (at 50.0 µM). Also, the growth inhibition is 71% (active) in test [3] (setting [7]); 84% (active) in test [3] (setting [8]); 76.3% (active) in test [3] (at 50.0 µM); 63% in test [4] (setting [7]); 85% (active) in test [4] (setting [8]); 85% (active) in test [4] (at 50.0 µM). For the same molecule, the growth inhibition in test [5] (setting [7]) was 86% (active); in test [5] (setting [8]), 90% (active); in test [5] (at 50.0 µM), 86.5% (active); in test [6] (setting [7]), 86% (active); in test [6] (setting [8]) it was 89% (active); in test [6] (at 50.0 µM) it was 80.8% (active).

Consider `COc1ccc(CSC(=S)Nc2ccc(Cl)cc2Cl)cc1`, for which the growth inhibition in test [1] (setting [7]) was 6%; in test [1] (setting [8]), 98% (active); in test [1] (at 50.0 µM) it was 99.2% (active); in test [2] (setting [7]) it was 5%; in test [2] (setting [8]) it was 99% (active); in test [2] (at 50.0 µM) it was 99.3% (active). Further, the growth inhibition in test [3] (setting [7]) was 8%; in test [3] (setting [8]), 99% (active); in test [3] (at 50.0 µM), 99.3% (active); in test [4] (setting [7]), -24%; in test [4] (setting [8]), 96% (active); in test [4] (at 50.0 µM), 98.7% (active). In addition, the growth inhibition was -6% in test [5] (setting [7]); 97% (active) in test [5] (setting [8]); 99% (active) in test [5] (at 50.0 µM); 3% in test [6] (setting [7]); 98% (active) in test [6] (setting [8]); 98.8% (active) in test [6] (at 50.0 µM).

With `CCOC(=O)C(C)(C)Oc1ccc2c(=O)cc(-c3ccccc3)oc2c1`, the growth inhibition in test [1] (setting [7]) was -8%; in test [1] (setting [8]) it was 95% (active); in test [1] (at 50.0 µM) it was 85.5% (active); in test [2] (setting [7]) it was -28%; in test [2] (setting [8]), 96% (active); in test [2] (at 50.0 µM), 93% (active). Moreover, the growth inhibition in test [3] (setting [7]) is -43%; in test [3] (setting [8]) it was 95% (active); in test [3] (at 50.0 µM) it was 93.4% (active); in test [4] (setting [7]), 6%; in test [4] (setting [8]), 96% (active); in test [4] (at 50.0 µM), 92.5% (active). Also, the growth inhibition was -17% in test [5] (setting [7]); 97% (active) in test [5] (setting [8]); 92.5% (active) in test [5] (at 50.0 µM); -56% in test [6] (setting [7]); 94% (active) in test [6] (setting [8]); 89.9% (active) in test [6] (at 50.0 µM).

Regarding `FC(F)(F)c1ccc(Nc2ccc(C(F)(F)F)cc2)cc1`, the growth inhibition in test [1] (setting [7]) is 9%; in test [1] (setting [8]) it was 100% (active); in test [1] (at 50.0 µM), 99.6% (active); in test [2] (setting [7]) it was -17%; in test [2] (setting [8]) it was 100% (active); in test [2] (at 50.0 µM), 99.8% (active). Moreover, the growth inhibition in test [3] (setting [7]) was 12%; in test [3] (setting [8]), 100% (active); in test [3] (at 50.0 µM), 99.6% (active); in test [4] (setting [7]), -5%; in test [4] (setting [8]) it was 100% (active); in test [4] (at 50.0 µM), 99.6% (active). Further, the growth inhibition in test [5] (setting [7]) is -3%; in test [5] (setting [8]) it was 99% (active); in test [5] (at 50.0 µM), 99.7% (active); in test [6] (setting [7]), 12%; in test [6] (setting [8]), 100% (active); in test [6] (at 50.0 µM), 99.8% (active).

Take `O=C(O)CCC(=O)NNc1ccccc1`: the growth inhibition in test [1] (setting [7]) was 8%; in test [1] (setting [8]), 68%; in test [1] (at 50.0 µM), 57.9%; in test [2] (setting [7]) it was -1%; in test [2] (setting [8]), 66%; in test [2] (at 50.0 µM) it was 85.9% (active). For the same molecule, the growth inhibition in test [3] (setting [7]) is 12%; in test [3] (setting [8]) it was 58%; in test [3] (at 50.0 µM) it was 61.9%; in test [4] (setting [7]) it was 8%; in test [4] (setting [8]), 81% (active); in test [4] (at 50.0 µM), 83.2% (active). For the same molecule, the growth inhibition in test [5] (setting [7]) is 14%; in test [5] (setting [8]), 91% (active); in test [5] (at 50.0 µM) it was 90.3% (active); in test [6] (setting [7]), 20%; in test [6] (setting [8]), 94% (active); in test [6] (at 50.0 µM), 86.1% (active).

The values above are taken from PubChem BioAssay (NCI).
